Compounds without any hit were thinned out: in the full panel of roughly 83,000, 20% have a hit.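 Percent growth is the endpoint: 0 to 100 indicates growth inhibition (40 means 60% inhibition), 0 means no net growth, and negative values indicate cell death.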 A number with no mark means an inactive call. The source made the active and inactive calls.
tested on: SR leukemia; test: NCI-60 one-dose screen, 48 h (100 = growth as untreated, 0 = no growth, -100 = all killed); conditions: 10 µM
Method: Growth inhibition of the SR human tumor cell line is measured as a screen for anti-cancer activity. Cells are grown in 96 well plates and exposed to the test compound for 48 hours. Compounds are tested at a single concentration, which is 10^-5 M for most compounds. The reported endpoint is percent growth (GI% or GIPRCNT), where numbers from 0 - 100% represent growth inhibition, and numbers from -100% - 0 represent cell death. For example, a value of 40 represents 60% growth inhibition. A value of 0 means no net growth occurred over the course of the experiment. A value of -40 indicates 40% of cells at the beginning of the experiment died by the end of the experiment. A value of -100 means all cells are dead at the end of the experiment.
NCI-60 Human Tumor Cell Lines Screen was performed using the standard one-dose NCI protocol, which is described in more detail at https://dtp.cancer.gov/discovery_development/nci-60/default.htm.
Compounds with GIPRCNT values below 10 were considered active. Activity score was based on GIPRCNT using the following formula: […]
Score is 0 for GIPRCNT values of 100 or above, 50 for GIPRCNT values of 0, and 100 for GIPRCNT values of -100.

| Compound | growth |
| --- | --- |
| O=C(NNc1nc(N2CCCC2)nc(N2CCCC2)n1)c1ccccc1 | 70.8% |
| CCn1nc(-c2ccc(C(=O)OC)cc2)nc2c(=O)n(C)c(=O)nc1-2 | 7.67% (active) |
| O=C(c1ccc(Cl)cc1)c1no[n+]([O-])c1C(=O)c1ccc(Cl)cc1 | -18.5% (active) |
| N#CN1CC[C@H](C(=O)Nc2ncc(-c3ccncc3)s2)C1 | 1.53% (active) |
| Cc1cc(C)c2nc(C)c(C)[n+]([O-])c2c1 | 82.3% |
| FC(F)(F)c1ccc(-c2nc(-c3nc4cc(Cl)c(Cl)cc4[nH]3)c3ccccn23)cc1 | 84.2% |
| O=C1CC[C@@H](C(=O)N[C@H]2CSSC[C@@H](C(=O)NCCc3ccccc3)NC(=O)[C@H](Cc3ccccc3)NC(=O)[C@@H]3CCCN3C(=O)[C@@H]3CCCN3C2=O)N1 | 94.5% |
| CS(=O)(=O)Nc1ccc(OCc2nnc(-c3ccc(Cl)cc3)o2)c(F)c1 | 81.2% |
| CCCCn1c(=O)[nH]c2c(c1=O)C(c1ccc(Cl)cc1)c1c([nH]c(=O)n(CCCC)c1=O)N2 | 106% |
| CCc1nn2c(-c3cc(OC)c(OC)c(OC)c3)c(-c3cc(OC)c(OC)c(OC)c3)nc2s1 | 61.9% |
| COc1ccc(Cn2cc3c(c2-c2ccccc2)CC(C)(C)c2cnoc2-3)cc1 | 24.5% |
| FC(F)(F)c1ccc(-c2cnc(Cl)nc2NCc2cc(C(F)(F)F)cc(C(F)(F)F)c2)cc1 | 26.2% |
| CC(C)c1[nH]nc2c(NCc3ccc(-c4ccccn4)cc3)nc(SCCN(C)C)nc12 | -10.3% (active) |
| N#Cc1ccc(-n2cnc(NC(=O)[C@H]3CCN(C#N)C3)c2)cc1 | 6.48% (active) |
| C/C(=N/NC(=O)c1sc(=S)n(C)c1N)c1cc2cc(Cl)ccc2o1 | 98.7% |
| CCCCCN(CCCCC)C(C)C(O)c1ccc2cc(Cl)c3ccccc3c2c1 (stereo not given) | 84.7% |
| COc1ccc2nc(/C=C/c3ccc(N(C)C)cc3)sc2c1 | 86.1% |
| COc1cc(/C=C/C(=O)c2cc(-c3ccc(C(F)(F)F)cc3)ccc2O)cc(OC)c1OC | 23.4% |
| CC(CNC(Cc1ccccc1)c1ccccc1)NC(Cc1ccccc1)c1ccccc1 (stereo not given) | -19.7% (active) |
| COc1ccc(COC(=O)CC(C)C)cc1 | 97.1% |

| Compound | growth |
| --- | --- |
| O=C(O)CCCN1C(=O)NC2(C1=O)c1ccccc1-c1ccccc12 | 100% |
| CC(=O)n1nc(C(=O)OC(C)(C)C)c2cc(F)c(F)cc21 | 104% |
| CCCCCCCCCCCCc1ccc(C(=O)/C=C/C(=O)O)cc1 | -28.1% (active) |
| CCCCOCC(=O)NC(NP(=O)(N(C)C)N(C)C)C(Cl)(Cl)Cl (stereo not given) | 111% |
| CCOC(=O)Nc1ccc2c(c1)C(=O)N(CCOC)c1ccccc1O2 | 17.5% |
| CC(Oc1ccc(Cl)cc1)c1ccccc1 (stereo not given) | 99.1% |
| O=S(=O)(O)C1(O)CCCCC1 | 83.1% |
| CC(C)=C1CCC(C)C/C1=N\N=C(N)N (stereo not given) | 105% |
| Cn1c(=O)c2[nH]c(C(O)c3ccc(Cl)cc3)nc2n(C)c1=O (stereo not given) | 104% |
| O=C(OCC1OC(n2cc(C(F)(F)F)c(=O)[nH]c2=O)CC1OC(=O)c1ccc([N+](=O)[O-])cc1)c1ccc([N+](=O)[O-])cc1 (stereo not given) | 60.4% |
| CCCCCC(CCC)COC(=O)c1ccc(OC)cc1 (stereo not given) | 101% |
| COc1cc(Nc2ccnc(N3CCN(c4ccnc5cc(Cl)ccc45)CC3)n2)cc(OC)c1 | -17% (active) |
| COc1ccc2c(c1)/C(=C/c1cc(OC)c(OC)c(OC)c1)C(=O)N2C | 17% |
| CN1CCN(c2nc(-c3cccnc3)nc3sc4c(c23)CCCCCC4)CC1 | 34.2% |
| CCOC(=O)c1ccc(NC(=O)Nc2nncs2)cc1 | 9.88% (active) |
| COc1ccc(-c2oncc2-c2cc(OC)c3c(c2)OCO3)cc1 | 7.62% (active) |
| COc1ccc(-c2nsc3c2NC(=O)CC3c2ccc(Cl)cc2)cc1 (stereo not given) | 67.8% |
| c1ccc(OCCC[P+](c2ccccc2)(c2ccccc2)c2ccccc2)cc1 | -21.2% (active) |
| O=C(/C=C/c1ccc(Cl)cc1)c1ccc(Br)cc1 | 71.4% |
| Cc1cc(Nc2cccc(F)c2)nc(NCc2ccccc2)n1 | 23% |
